# Assay results as given in ChEMBL document CHEMBL1961873, “Compounds: GSK PKIS; Assays: Nanosyn kinase panel” (2012).
# Assays:
# [1] = molecular target: High affinity nerve growth factor receptor (Homo sapiens) (UniProt P04629); conditions: at 1 µM;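 also: each value is the mean percent inhibition of TRKA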
# [2] = molecular target: BDNF/NT-3 growth factors receptor (Homo sapiens) (UniProt Q16620); conditions: at 0.1 µM
# [3] = molecular target: BDNF/NT-3 growth factors receptor (Homo sapiens) (UniProt Q16620); conditions: at 1 µM
# [4] = molecular target: NT-3 growth factor receptor (Homo sapiens) (UniProt Q16288); conditions: at 0.1 µM
# [5] = molecular target: NT-3 growth factor receptor (Homo sapiens) (UniProt Q16288); conditions: at 1 µM
# [6] = molecular target: T1, Tyrosine-protein kinase TXK (Homo sapiens) (UniProt P42681); conditions: at 0.1 µM
# T1 sequence (whole entry): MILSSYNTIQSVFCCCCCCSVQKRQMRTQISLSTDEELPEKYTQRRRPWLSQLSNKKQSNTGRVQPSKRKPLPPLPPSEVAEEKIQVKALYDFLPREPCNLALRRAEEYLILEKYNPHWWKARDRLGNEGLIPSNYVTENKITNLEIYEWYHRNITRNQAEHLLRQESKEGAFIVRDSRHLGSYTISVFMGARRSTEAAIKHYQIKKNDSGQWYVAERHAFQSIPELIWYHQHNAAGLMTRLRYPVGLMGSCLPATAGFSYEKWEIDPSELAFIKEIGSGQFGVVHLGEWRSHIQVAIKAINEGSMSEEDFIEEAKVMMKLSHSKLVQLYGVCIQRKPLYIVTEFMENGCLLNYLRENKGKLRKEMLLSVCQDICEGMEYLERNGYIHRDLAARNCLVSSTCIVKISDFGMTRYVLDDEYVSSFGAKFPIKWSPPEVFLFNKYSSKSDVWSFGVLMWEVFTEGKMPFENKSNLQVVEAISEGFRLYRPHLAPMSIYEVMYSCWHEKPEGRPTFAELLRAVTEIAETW
# [7] = molecular target: T1, Tyrosine-protein kinase TXK (Homo sapiens); conditions: at 1 µM
# [8] = molecular target: Non-receptor tyrosine-protein kinase TYK2 (Homo sapiens) (UniProt P29597); conditions: at 0.1 µM;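 also: each value is a mean of the inhibition readings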
# [9] = molecular target: T2, Dual specificity protein kinase TTK (Homo sapiens) (UniProt P33981); conditions: at 1 µM;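 also: reported figures are mean TTK inhibition at 1 µM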
# T2 sequence (whole entry): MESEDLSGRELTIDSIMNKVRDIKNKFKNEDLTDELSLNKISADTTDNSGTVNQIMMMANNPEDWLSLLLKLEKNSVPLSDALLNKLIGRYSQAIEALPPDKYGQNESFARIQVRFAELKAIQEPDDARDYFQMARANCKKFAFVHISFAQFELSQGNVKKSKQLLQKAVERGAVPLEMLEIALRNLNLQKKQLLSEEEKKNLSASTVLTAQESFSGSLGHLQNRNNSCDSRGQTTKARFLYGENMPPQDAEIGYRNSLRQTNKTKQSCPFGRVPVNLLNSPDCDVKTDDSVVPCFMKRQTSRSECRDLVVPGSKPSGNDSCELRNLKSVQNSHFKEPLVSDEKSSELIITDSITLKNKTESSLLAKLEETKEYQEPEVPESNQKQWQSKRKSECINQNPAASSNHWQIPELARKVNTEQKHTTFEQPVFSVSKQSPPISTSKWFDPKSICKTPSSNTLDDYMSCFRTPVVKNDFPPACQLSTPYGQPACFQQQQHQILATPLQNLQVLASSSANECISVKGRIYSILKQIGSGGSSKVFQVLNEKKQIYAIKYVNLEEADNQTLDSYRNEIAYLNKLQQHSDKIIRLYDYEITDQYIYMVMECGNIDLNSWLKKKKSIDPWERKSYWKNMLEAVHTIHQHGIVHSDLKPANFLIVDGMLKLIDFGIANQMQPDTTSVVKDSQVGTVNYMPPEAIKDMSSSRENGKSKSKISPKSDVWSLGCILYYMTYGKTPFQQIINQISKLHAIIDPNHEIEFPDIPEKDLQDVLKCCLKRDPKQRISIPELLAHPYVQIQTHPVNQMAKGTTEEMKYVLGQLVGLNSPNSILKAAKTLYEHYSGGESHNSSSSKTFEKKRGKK
# [10] = molecular target: T3, Aurora kinase A (Homo sapiens) (UniProt O14965); conditions: at 0.1 µM
# T3 sequence (whole entry): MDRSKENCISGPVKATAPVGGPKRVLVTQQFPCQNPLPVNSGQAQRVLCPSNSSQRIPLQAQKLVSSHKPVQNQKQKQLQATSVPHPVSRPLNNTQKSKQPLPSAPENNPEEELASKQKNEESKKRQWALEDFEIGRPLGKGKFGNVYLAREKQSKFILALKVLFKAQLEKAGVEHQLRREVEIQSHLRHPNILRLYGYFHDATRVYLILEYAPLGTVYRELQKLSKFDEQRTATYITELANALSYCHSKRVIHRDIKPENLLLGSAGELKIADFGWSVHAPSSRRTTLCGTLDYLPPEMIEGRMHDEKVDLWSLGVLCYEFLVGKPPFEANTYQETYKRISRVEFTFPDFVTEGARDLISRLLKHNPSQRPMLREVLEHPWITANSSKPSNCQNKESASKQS
# [11] = molecular target: T3, Aurora kinase A (Homo sapiens); conditions: at 1 µM
# [12] = molecular target: Aurora kinase B (Homo sapiens) (UniProt Q96GD4); conditions: at 0.1 µM
# [13] = molecular target: Aurora kinase B (Homo sapiens) (UniProt Q96GD4); conditions: at 1 µM
# [14] = molecular target: T4, Aurora kinase C (Homo sapiens) (UniProt Q9UQB9); conditions: at 0.1 µM
# T4 sequence (whole entry): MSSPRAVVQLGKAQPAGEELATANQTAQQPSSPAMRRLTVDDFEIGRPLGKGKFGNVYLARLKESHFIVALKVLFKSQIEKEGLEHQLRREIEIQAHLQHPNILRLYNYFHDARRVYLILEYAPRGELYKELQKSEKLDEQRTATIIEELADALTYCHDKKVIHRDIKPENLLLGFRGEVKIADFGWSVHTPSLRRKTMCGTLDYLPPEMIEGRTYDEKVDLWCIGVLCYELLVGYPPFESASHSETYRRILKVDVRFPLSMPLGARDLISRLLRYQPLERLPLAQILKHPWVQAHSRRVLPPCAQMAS
# [15] = molecular target: T4, Aurora kinase C (Homo sapiens); conditions: at 1 µM
# [16] = molecular target: Serine/threonine-protein kinase 10 (Homo sapiens) (UniProt O94804); conditions: at 0.1 µM
# [17] = molecular target: Serine/threonine-protein kinase 10 (Homo sapiens) (UniProt O94804); conditions: at 1 µM
# [18] = molecular target: T5, Mitogen-activated protein kinase kinase kinase kinase 2 (Homo sapiens) (UniProt Q12851); conditions: at 0.1 µM
# T5 sequence (whole entry): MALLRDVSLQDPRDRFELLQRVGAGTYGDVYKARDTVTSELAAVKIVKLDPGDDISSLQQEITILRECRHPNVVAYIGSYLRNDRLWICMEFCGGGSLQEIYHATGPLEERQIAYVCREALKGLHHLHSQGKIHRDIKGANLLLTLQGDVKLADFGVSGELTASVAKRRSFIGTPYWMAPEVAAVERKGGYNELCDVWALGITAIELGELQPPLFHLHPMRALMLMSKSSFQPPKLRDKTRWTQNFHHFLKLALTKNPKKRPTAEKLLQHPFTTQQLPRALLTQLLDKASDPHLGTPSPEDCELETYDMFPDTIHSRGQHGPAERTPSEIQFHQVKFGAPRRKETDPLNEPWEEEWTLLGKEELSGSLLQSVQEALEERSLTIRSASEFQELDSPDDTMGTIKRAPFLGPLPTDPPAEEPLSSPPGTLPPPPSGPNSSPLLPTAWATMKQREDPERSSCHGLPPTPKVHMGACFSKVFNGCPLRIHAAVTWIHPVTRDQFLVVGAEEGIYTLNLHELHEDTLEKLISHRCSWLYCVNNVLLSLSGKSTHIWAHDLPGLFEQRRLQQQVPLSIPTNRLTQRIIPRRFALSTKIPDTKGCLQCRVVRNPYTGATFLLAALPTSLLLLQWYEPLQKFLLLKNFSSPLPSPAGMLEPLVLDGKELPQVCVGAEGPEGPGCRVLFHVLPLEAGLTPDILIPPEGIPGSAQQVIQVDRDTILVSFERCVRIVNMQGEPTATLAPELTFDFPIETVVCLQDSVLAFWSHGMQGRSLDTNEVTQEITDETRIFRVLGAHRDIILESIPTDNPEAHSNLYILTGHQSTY
# [19] = molecular target: T5, Mitogen-activated protein kinase kinase kinase kinase 2 (Homo sapiens); conditions: at 1 µM
# [20] = molecular target: Mitogen-activated protein kinase kinase kinase kinase 4 (Homo sapiens) (UniProt O95819); conditions: at 0.1 µM
# Sequence of NT-3 growth factor receptor (Homo sapiens) (Q16288 32-839 limits assumed): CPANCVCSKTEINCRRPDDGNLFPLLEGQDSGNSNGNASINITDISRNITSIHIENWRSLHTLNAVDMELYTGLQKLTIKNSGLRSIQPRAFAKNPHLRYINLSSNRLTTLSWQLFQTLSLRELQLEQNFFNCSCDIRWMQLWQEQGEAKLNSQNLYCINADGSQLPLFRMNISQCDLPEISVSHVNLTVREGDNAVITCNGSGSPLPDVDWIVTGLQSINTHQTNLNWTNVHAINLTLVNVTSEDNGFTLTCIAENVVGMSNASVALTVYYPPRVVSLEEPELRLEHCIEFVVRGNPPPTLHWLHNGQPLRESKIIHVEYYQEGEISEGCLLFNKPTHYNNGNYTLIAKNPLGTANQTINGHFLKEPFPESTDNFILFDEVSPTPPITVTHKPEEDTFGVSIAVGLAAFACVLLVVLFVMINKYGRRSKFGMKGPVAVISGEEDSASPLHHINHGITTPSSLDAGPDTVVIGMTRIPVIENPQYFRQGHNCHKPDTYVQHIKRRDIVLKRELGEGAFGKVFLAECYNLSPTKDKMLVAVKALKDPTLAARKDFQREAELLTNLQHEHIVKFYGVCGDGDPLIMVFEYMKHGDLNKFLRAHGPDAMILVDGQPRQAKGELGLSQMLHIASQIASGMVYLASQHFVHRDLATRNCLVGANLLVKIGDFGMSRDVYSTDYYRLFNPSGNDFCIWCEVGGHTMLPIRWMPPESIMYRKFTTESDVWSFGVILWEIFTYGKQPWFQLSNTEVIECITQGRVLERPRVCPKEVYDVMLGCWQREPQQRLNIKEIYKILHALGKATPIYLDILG
# Sequence of High affinity nerve growth factor receptor (Homo sapiens) (P04629 33-796 limits assumed): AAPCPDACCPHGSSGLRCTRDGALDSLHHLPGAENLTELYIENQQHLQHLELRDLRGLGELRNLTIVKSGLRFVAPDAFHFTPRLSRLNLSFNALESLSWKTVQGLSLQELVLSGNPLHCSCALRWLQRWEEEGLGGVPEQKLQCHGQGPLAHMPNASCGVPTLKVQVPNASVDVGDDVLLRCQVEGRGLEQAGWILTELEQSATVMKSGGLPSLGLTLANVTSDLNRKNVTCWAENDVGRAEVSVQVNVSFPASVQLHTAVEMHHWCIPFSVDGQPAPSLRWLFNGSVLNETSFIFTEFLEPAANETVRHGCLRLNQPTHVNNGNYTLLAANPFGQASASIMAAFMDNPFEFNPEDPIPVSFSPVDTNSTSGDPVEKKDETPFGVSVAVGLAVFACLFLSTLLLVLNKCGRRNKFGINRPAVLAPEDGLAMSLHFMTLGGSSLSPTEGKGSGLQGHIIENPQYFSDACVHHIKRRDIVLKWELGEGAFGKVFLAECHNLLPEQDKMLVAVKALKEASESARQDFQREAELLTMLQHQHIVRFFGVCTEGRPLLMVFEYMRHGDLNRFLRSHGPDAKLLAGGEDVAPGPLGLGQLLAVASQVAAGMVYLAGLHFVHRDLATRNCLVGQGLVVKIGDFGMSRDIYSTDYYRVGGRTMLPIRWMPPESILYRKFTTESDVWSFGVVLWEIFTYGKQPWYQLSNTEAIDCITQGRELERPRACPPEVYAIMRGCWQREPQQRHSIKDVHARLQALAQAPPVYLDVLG
# Sequence of Aurora kinase B (Homo sapiens) (Q96GD4 whole entry): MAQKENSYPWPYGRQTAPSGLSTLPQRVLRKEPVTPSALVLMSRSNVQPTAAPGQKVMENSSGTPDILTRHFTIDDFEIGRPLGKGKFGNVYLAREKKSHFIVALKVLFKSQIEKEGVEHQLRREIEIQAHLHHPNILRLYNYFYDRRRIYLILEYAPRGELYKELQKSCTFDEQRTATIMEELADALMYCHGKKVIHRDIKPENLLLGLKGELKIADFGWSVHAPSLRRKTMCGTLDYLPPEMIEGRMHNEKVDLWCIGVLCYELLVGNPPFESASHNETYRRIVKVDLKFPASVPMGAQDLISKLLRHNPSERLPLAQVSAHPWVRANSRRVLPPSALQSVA
# Sequence of Serine/threonine-protein kinase 10 (Homo sapiens) (O94804 whole entry, looked up): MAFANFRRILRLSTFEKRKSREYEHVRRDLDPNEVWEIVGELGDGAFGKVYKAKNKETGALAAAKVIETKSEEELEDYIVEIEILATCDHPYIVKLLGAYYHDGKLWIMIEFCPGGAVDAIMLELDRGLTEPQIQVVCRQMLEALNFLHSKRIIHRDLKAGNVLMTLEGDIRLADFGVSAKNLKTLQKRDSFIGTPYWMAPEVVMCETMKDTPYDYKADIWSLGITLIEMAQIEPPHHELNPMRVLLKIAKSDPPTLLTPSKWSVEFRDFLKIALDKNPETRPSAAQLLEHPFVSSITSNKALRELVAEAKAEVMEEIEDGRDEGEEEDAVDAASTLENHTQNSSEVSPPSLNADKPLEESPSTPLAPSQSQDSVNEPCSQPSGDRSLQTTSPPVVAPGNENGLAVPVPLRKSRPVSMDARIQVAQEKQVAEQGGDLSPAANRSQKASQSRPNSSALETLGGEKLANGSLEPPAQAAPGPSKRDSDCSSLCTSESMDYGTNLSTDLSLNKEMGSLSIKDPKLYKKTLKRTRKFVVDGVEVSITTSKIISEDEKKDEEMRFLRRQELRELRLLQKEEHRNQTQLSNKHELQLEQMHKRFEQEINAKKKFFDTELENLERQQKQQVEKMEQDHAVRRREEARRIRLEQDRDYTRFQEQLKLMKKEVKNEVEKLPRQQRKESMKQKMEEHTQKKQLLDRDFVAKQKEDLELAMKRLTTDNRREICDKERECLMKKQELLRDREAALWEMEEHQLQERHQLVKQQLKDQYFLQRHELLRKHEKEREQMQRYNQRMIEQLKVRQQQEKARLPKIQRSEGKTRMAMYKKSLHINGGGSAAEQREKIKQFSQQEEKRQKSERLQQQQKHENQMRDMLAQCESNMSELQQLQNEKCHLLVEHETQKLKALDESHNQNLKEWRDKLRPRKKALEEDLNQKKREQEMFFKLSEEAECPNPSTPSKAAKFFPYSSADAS
# Sequence of Non-receptor tyrosine-protein kinase TYK2 (Homo sapiens) (P29597 whole entry): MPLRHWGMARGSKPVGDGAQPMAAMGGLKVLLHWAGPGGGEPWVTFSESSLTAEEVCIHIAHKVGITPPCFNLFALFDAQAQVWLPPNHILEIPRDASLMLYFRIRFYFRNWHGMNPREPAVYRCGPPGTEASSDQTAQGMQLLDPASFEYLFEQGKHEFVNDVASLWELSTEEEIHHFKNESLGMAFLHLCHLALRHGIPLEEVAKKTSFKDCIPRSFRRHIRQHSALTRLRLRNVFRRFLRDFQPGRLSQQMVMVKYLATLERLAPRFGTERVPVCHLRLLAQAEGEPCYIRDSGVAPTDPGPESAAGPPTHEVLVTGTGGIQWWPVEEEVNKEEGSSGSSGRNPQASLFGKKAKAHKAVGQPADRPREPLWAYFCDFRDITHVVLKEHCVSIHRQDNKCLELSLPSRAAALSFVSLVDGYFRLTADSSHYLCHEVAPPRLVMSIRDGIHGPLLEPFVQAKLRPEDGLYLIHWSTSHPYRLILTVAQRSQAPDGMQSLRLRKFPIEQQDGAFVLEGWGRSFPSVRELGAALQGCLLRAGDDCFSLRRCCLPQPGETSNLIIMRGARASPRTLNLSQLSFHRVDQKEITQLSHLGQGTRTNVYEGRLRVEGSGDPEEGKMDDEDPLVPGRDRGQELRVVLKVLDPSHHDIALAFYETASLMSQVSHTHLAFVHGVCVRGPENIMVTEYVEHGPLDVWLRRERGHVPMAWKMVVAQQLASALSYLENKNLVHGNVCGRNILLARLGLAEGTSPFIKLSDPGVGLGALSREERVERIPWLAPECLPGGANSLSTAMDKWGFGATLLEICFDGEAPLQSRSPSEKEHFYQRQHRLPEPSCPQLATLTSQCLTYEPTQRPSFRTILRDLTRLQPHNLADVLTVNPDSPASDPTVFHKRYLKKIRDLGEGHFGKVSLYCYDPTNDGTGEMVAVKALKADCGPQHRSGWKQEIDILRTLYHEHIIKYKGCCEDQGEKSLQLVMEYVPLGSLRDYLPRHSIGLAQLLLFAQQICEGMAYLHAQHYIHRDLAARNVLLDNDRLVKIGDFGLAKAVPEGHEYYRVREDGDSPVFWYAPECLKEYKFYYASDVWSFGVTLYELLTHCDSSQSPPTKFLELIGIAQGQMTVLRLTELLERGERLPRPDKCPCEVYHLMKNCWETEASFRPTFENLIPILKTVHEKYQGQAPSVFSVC
# Sequence of BDNF/NT-3 growth factors receptor (Homo sapiens) (Q16620 32-822 limits assumed): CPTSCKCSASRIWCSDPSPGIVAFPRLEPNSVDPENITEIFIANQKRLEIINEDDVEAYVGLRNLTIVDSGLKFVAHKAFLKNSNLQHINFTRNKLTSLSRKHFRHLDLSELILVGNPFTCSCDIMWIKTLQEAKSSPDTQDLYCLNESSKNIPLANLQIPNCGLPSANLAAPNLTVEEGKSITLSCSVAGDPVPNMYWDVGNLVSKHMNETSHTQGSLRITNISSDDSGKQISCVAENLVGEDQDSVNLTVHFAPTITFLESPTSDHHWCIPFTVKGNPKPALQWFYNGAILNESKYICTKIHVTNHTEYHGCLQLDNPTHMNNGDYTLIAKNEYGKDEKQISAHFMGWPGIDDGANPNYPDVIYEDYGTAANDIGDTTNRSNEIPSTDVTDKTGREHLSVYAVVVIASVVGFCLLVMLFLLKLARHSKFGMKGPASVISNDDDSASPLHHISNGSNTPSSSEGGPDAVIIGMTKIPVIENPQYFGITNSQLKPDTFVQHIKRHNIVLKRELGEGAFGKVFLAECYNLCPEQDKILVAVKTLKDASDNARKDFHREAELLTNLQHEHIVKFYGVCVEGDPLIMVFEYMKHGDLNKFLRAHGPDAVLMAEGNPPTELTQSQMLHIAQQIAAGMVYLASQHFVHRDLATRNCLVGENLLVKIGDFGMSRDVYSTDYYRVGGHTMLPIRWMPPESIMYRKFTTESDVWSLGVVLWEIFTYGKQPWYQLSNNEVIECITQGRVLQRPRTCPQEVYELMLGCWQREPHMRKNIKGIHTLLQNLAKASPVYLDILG
Structure (SMILES),inhibition [1] [%],inhibition [2] [%],inhibition [3] [%],inhibition [4] [%],inhibition [5] [%],inhibition [6] [%],inhibition [7] [%],inhibition [8] [%],inhibition [9] [%],inhibition [10] [%],inhibition [11] [%],inhibition [12] [%],inhibition [13] [%],inhibition [14] [%],inhibition [15] [%],inhibition [16] [%],inhibition [17] [%],inhibition [18] [%],inhibition [19] [%],inhibition [20] [%]
CN(C)CCOc1ccc(-c2cc(-c3ccc4c(c3)CCC4=NO)c(-c3ccncc3)o2)cc1,-2.77,-0.06,1.62,0.94,-0.98,0.73,3.15,0.89,1.15,0.13,0.04,-1.06,1.93,0.74,7.21,16.8,62.6,2.2,5.27,0.91
C[C@@H](Oc1cc(-n2cnc3ccc(OCC4CCN(C)CC4)cc32)sc1C(N)=O)c1ccccc1Cl,5.94,3.02,10.1,4.35,10.4,5.54,8.91,-2.69,43.2,3.84,6.43,4.49,5.33,-0.3,3,63.3,86.9,2.59,13.9,4.27
CN(C)c1ccc2c(c1)/C(=C/Nc1ccc(S(N)(=O)=O)cc1)C(=O)N2,46.2,15.4,65.2,21,73.1,3.16,4.14,1.02,12.5,6.26,50.7,4.95,30.4,17.9,48,3,18.1,5.66,29.9,23.9
O=C(Nc1n[nH]c2nc(-c3ccc(O)cc3)c(Br)cc12)C1CC1,12.3,5.55,14.5,5.79,16.4,4.99,9.15,-1.54,15.3,5.34,37.7,4.29,12.7,2.12,8.73,16.2,61.3,7,34.4,32.2
O=C(Nc1n[nH]c2cc(-c3cc(F)ccc3F)ccc12)C1CC1,8.4,3.77,8.07,3.77,14,2.25,0.99,-1,9.7,2.63,18.1,2.4,6.93,0.12,8.07,4.84,13.1,0.39,5.06,16.4
Cc1ccc(C(=O)NC2CCC2)cc1-c1ccc(C(=O)NCC2CC2)cc1,3.19,1.02,1.56,2.08,1.92,2.58,3.4,-0.8,9.27,2.11,7.83,0.48,5.72,0.47,7.37,2.19,6.8,0.91,0.04,3.19
